Source: PubChem BioAssay (NCI)
Where “and” joins values, the source holds several entries; their conditions need not be identical. Equal entries are not always repeated. About 83,000 compounds went through this panel and 20% of them were active in at least one assay; those are over-represented in the sample as a whole.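 48-hour exposure, single concentration, 96-well plates; percent growth endpoint where 0 means no net growth. Active: below 10.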 Calls of active or inactive are those of the source.

Experiments:
Test in all cases: NCI-60 one-dose screen, 48 h (100 = growth as untreated, 0 = no growth, -100 = all killed)
Details in all cases: 10 µM unless noted
HCT-15 colon = test system: HCT-15 colon
HT29 colon = test system: HT29 colon
SNB-75 CNS = test system: SNB-75 CNS
SNB-19 CNS = test system: SNB-19 CNS
U251 CNS = test system: U251 CNS
PC-3 prostate = test system: PC-3 prostate
SK-MEL-5 melanoma = test system: SK-MEL-5 melanoma
UACC-62 melanoma = test system: UACC-62 melanoma
LOX IMVI melanoma = test system: LOX IMVI melanoma
SK-MEL-28 melanoma = test system: SK-MEL-28 melanoma
SK-MEL-2 melanoma = test system: SK-MEL-2 melanoma
EKVX NSCLC = test system: EKVX NSCLC
UO-31 renal = test system: UO-31 renal
TK-10 renal = test system: TK-10 renal
ACHN renal = test system: ACHN renal
CAKI-1 renal = test system: CAKI-1 renal
A498 renal = test system: A498 renal
CCRF-CEM leukemia = test system: CCRF-CEM leukemia
MOLT-4 leukemia = test system: MOLT-4 leukemia
SN12C renal = test system: SN12C renal

Row | SMILES | growth (HCT-15 colon) | growth (HT29 colon) | growth (SNB-75 CNS) | growth (SNB-19 CNS) | growth (U251 CNS) | growth (PC-3 prostate) | growth (SK-MEL-5 melanoma) | growth (UACC-62 melanoma) | growth (LOX IMVI melanoma) | growth (SK-MEL-28 melanoma) | growth (SK-MEL-2 melanoma) | growth (EKVX NSCLC) | growth (UO-31 renal) | growth (TK-10 renal) | growth (ACHN renal) | growth (CAKI-1 renal) | growth (A498 renal) | growth (CCRF-CEM leukemia) | growth (MOLT-4 leukemia) | growth (SN12C renal)
1 | Cc1ccc(C(=O)Nc2cccc(C(=O)NC(=S)Nc3ccc(S(N)(=O)=O)cc3)c2)cc1 | 80.5% (inactive) | 85.1% (inactive) | 50.5% (inactive) | 83.1% (inactive) | 84.4% (inactive) | 78.9% (inactive) | 49.8% (inactive) | 69.4% (inactive) | 78.8% (inactive) | 79.8% (inactive) | 82.7% (inactive) | 88.2% (inactive) | 69.4% (inactive) | 104% (inactive) | 69.3% (inactive) | 49.5% (inactive) | 109% (inactive) | 84.5% (inactive) | 59.2% (inactive) | 
2 | CC(C)(C)c1ccc(OCc2nc3ccccc3n2-c2cccc(N)c2)cc1 | 39.3% (inactive) and 103% (inactive) | 30.8% (inactive) and 110% (inactive) | 56.9% (inactive) and 120% (inactive) | 75.3% (inactive) and 100% (inactive) | 59.3% (inactive) and 105% (inactive) | 35.2% (inactive) and 99.9% (inactive) | 5.56% (active) and 98.9% (inactive) | 55.3% (inactive) and 98.3% (inactive) | 54.7% (inactive) and 97.9% (inactive) | 79.4% (inactive) and 121% (inactive) | 62.8% (inactive) and 109% (inactive) | 45.5% (inactive) and 96.8% (inactive) |  | 93.3% (inactive) and 111% (inactive) | 70.2% (inactive) and 112% (inactive) | 44.4% (inactive) and 95.6% (inactive) | 142% (inactive) and 126% (inactive) | 46% (inactive) and 96.1% (inactive) | 25.4% (inactive) and 90.9% (inactive) | 79.2% (inactive) and 106% (inactive)
3 | CCN1C(=O)N(CC)C2NNC(Sc3c(C(=O)O)c4ccccc4n(CCC(C)C)c3=O)=NC21 (stereo unspecified) | 2.84% (active) | -30% (active) | 26.1% (inactive) | 15.5% (inactive) | 2.04% (active) | 26.1% (inactive) | 3.73% (active) | 17.9% (inactive) | -41.7% (active) | 45.5% (inactive) | 22.3% (inactive) | 20.8% (inactive) |  | 62.1% (inactive) | 24% (inactive) | 38.9% (inactive) |  | 7.16% (active) | 3.81% (active) | 16.3% (inactive)
4 | Nc1cc(-c2c[nH]c3ccc(F)cc23)nc2cc(-c3c[nH]c4ccccc34)nn12 | -61.2% (active) | -42.8% (active) | 66.2% (inactive) | -19.1% (active) | -19.1% (active) | 10.3% (inactive) | -4.35% (active) | -8.04% (active) | -83.9% (active) | -33.9% (active) | -16.8% (active) | 7.95% (active) | 21.7% (inactive) | 17.3% (inactive) | 6.95% (active) | 1.64% (active) |  | -11.6% (active) | -9.73% (active) | 
5 | C[C@@H](Nc1c(C#N)cnc2ccc(-c3cnc4[nH]ncc4c3)cc12)c1ccccc1 | 8.64% (active) | 79.5% (inactive) | -26.9% (active) | 30.7% (inactive) | 23.4% (inactive) | 13.4% (inactive) | -67.5% (active) | -16% (active) | 16% (inactive) | 15.4% (inactive) | -24.8% (active) | -31.9% (active) |  | -6.48% (active) |  | 4.1% (active) | -40.2% (active) | 0.263% (active) | -34.5% (active) | 11.3% (inactive)
6 | CC(C)C[C@H](NC(=O)[C@@H]1CCCCCCCCCCC(=O)N[C@@H](CC(=O)N2CCC[C@@H]2C2CCCC2)C(=O)N1)B(O)O | -36.7% (active) | -18% (active) | -77% (active) | 6.18% (active) | -50.7% (active) | 8.18% (active) | -92% (active) | -86.8% (active) | -93.3% (active) | -5.72% (active) | -70.6% (active) | -39.2% (active) | -66.8% (active) | 0.691% (active) | 3.27% (active) | 7.24% (active) | -87.2% (active) | 44% (inactive) | -19.9% (active) | 
7 | O=C(Nc1ccc(-c2ccc3c(c2)NC(=O)/C3=C\c2ccc[nH]2)cc1)Nc1ccc(Cl)c(Cl)c1 | 41.4% (inactive) | 10.7% (inactive) | 52.1% (inactive) | 67.5% (inactive) | 21.9% (inactive) | 64.7% (inactive) | 74.7% (inactive) | 42.4% (inactive) | 26.2% (inactive) | 64.2% (inactive) | 88.9% (inactive) | 46.5% (inactive) | 54.9% (inactive) | 77.6% (inactive) | 53.7% (inactive) | 39.1% (inactive) | 101% (inactive) | 33.1% (inactive) | 33.5% (inactive) | 
8 | O=C(N/N=C/c1ccoc1)c1[nH]c2ccc(Br)cc2c1-c1ccccc1 | -100% (active) | -50.2% (active) | -79.6% (active) | -97.5% (active) | -81.5% (active) | -37.3% (active) | -97.2% (active) | -99.6% (active) | -100% (active) | -93.7% (active) | -84.5% (active) | -97.6% (active) | -82.5% (active) | -82.5% (active) | -100% (active) | -99.6% (active) | -82.9% (active) | -12.1% (active) | -5.76% (active) | 
9 | NS(=O)(=O)c1ccc(Nc2nc(SCC(=O)c3ccc(F)cc3)nc3ccccc23)cc1 | 24.9% (inactive) | 63.3% (inactive) | 43.5% (inactive) | 54.8% (inactive) | 47.2% (inactive) | 43.1% (inactive) | 18.6% (inactive) | 26.4% (inactive) | 20.7% (inactive) | 55.6% (inactive) | 48.3% (inactive) | 39.1% (inactive) | 29.1% (inactive) | 80.9% (inactive) | 49.7% (inactive) | 47.3% (inactive) | 94.6% (inactive) | 26.9% (inactive) | 16.8% (inactive) | 
10 | COC(=O)c1cc(C(=O)CBr)n2c1ccc1c3ccccc3ccc12 | 39.3% (inactive) | 44.6% (inactive) | 90.2% (inactive) | 55.5% (inactive) | 39.4% (inactive) | 53.1% (inactive) | 53.4% (inactive) | 51.2% (inactive) | 31.9% (inactive) | 92.3% (inactive) | 113% (inactive) | 60.1% (inactive) |  | 84.3% (inactive) | 17.4% (inactive) | 54% (inactive) |  | 14% (inactive) | 6.44% (active) | 51.1% (inactive)
11 | COC(=O)c1ccc(-c2c(-c3ccccc3)c(F)c3oc(C(=O)OC)c(N)c3c2-c2ccccc2)cc1 | 77% (inactive) | 102% (inactive) | 95.7% (inactive) | 80.2% (inactive) | 82.2% (inactive) | 92.1% (inactive) | 99.4% (inactive) | 82.8% (inactive) | 81.6% (inactive) | 98.9% (inactive) | 99.6% (inactive) | 90.4% (inactive) | 88.6% (inactive) | 114% (inactive) | 102% (inactive) | 81.1% (inactive) | 99% (inactive) | 95% (inactive) | 66.5% (inactive) | 
12 | O=C(Nc1ccc(Cl)c(C(F)(F)F)c1)N1CCN(c2cc(-c3cn(-c4ccccc4)nc3-c3cccc(O)c3)ccn2)CC1 | -7.34% (active) | -35.3% (active) | 5.08% (active) | 17% (inactive) | 11.8% (inactive) | 6.31% (active) | -97.2% (active) | -88.6% (active) | -76.9% (active) | -24.8% (active) | -66.9% (active) | -0.99% (active) |  |  | 3.14% (active) | 9.06% (active) |  | 0.607% (active) | 1.52% (active) | 4.12% (active)
13 | O=C(NNC(=S)NC(=O)c1ccccc1)c1ccc(OCc2nc3ccc(Cl)cc3[nH]2)cc1 | -75.1% (active) | -6.38% (active) | -17.8% (active) | -12.9% (active) | -71.4% (active) | 2.48% (active) | -73.4% (active) | -88.4% (active) | -92.2% (active) | -82.7% (active) | -47.3% (active) | -53% (active) | -76.1% (active) | 11.2% (inactive) | -43% (active) | -1.67% (active) |  | 2.87% (active) | 2.46% (active) | 
14 | O=C(CSc1nc2sc3c(c2c(=O)n1-c1ccc(Cl)cc1)CCCC3)N/N=C/C=C/c1ccccc1 | -57.6% (active) | -19.3% (active) | -23.2% (active) | 27% (inactive) | -76.4% (active) | -17.4% (active) | -95.2% (active) | -79.9% (active) | 31.7% (inactive) | -80.1% (active) | -29.3% (active) | 39.7% (inactive) | 85.1% (inactive) | -19% (active) | 25.3% (inactive) | 38.5% (inactive) | -40.8% (active) | -33.7% (active) | -24.4% (active) | 
15 | CN(C(=O)CN1C(=O)/C(=C/c2ccco2)SC1=S)C1CCS(=O)(=O)C1 (stereo unspecified) | 87.5% (inactive) | 99.5% (inactive) | 89% (inactive) | 95.7% (inactive) | 102% (inactive) | 102% (inactive) | 98.5% (inactive) | 90% (inactive) | 91.6% (inactive) | 105% (inactive) | 98.5% (inactive) | 97.9% (inactive) |  | 122% (inactive) | 106% (inactive) | 93.5% (inactive) | 103% (inactive) | 80.3% (inactive) | 100% (inactive) | 
16 | Cc1ccc(Cl)cc1NC(=O)Nc1nc2ccc([N+](=O)[O-])cc2s1 | -4.98% (active) | -18.9% (active) | -26.6% (active) | 7.85% (active) | -26.6% (active) | 2.69% (active) | -81.1% (active) | -15.4% (active) | -21.1% (active) | -17% (active) | -47.1% (active) | -0.784% (active) | -16.3% (active) | 2.13% (active) | -19.8% (active) | -26% (active) | -21.7% (active) | 3.14% (active) | 6.23% (active) | 
